A number with no mark means an inactive call. Inconclusive results are not listed. Calls of active or inactive are those of the source. The call rests on the fitted dose curve; in most records, active means well fitted curve in the direction sought with a large enough effect; inconclusive means small, poorly fitted or top-dose-only effect, or another doubt; inactive means no such curve, though single readings can be large; an effect the other way counts as inactive or inconclusive.
Molecular target: Arylsulfatase A (Homo sapiens) (UniProt P15289)
Assay: qHTS screen for enhancers of Arylsulfatase A (ASA1): LOPAC Validation Assay (AID 720538); on activity change, positive = activation: 0% is about no effect
Conditions: ASA enzyme activity, LOPAC qHTS enhancer assay; series mostly up to 57.5 µM; activity change, positive = activation: at the top concentration
Summary of the method: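 First, ASA-I179S fibroblasts from an MLD patient adhered for 6 hrs. Next, compounds were added for 48h. Then pNCS substrate (0.5mM final) with lysis buffer reacted 14h at room temperature before NaOH stop and fluorescence measurement.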

Sequence of Arylsulfatase A (Homo sapiens) (P15289 whole entry, looked up): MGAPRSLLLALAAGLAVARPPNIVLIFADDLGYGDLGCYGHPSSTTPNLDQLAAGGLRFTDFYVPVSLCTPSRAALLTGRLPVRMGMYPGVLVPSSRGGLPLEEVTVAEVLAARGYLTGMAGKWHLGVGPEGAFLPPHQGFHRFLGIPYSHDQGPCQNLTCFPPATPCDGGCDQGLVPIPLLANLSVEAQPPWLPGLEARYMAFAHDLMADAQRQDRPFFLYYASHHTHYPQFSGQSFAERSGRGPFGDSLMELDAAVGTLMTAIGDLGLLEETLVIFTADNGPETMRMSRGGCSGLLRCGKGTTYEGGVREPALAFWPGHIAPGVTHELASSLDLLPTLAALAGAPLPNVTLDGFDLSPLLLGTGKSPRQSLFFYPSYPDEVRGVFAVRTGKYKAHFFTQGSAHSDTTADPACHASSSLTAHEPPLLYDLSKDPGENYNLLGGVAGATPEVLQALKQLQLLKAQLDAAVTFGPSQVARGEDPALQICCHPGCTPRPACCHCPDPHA

Compared with `CNCCC(Oc1ccccc1C)c1ccccc1` (stereo unspecified), `CNCCC=C1c2ccccc2CCc2ccccc21` is lower in “activity change, positive = activation” value: -31.9% for the first, -32.3% for the second.

First: COc1cc(NS(C)(=O)=O)ccc1Nc1c2ccccc2nc2ccccc12
Second: CC(CCc1ccccc1)NCC(O)c1ccc(O)c(C(N)=O)c1 (stereo unspecified)
The “activity change, positive = activation” value of the first is lower: 8.99% for the first, 25.1% for the second.

In the case of `O=C(O)c1cc2cc(Cc3cccnc3)ccc2o1`, the outcome is reported as “inactive”.
With `C[N+]1(CCCCC[N+]2(C)CCCC2)CCCC1` the outcome was “inactive”.
With `N[C@H](CO)C(=O)O` the outcome was “inactive”.
For `CC(C)C[C@H]1C(=O)N2CCC[C@H]2[C@]2(O)O[C@](NC(=O)[C@@H]3C=C4c5cccc6[nH]c(Br)c(c56)C[C@H]4N(C)C3)(C(C)C)C(=O)N12`, the outcome was “inactive”.
In the case of `CC1(C)CCC(NC(=O)[C@@H](N)CCC(=O)O)CC1`, the outcome is reported as “inactive”.
For `COC(=O)[C@H]1[C@H]2C[C@H]3c4[nH]c5ccccc5c4CCN3C[C@H]2CC[C@@H]1O`, the outcome was “inactive”.
For `C[C@@H]1C(=O)NC2=Nc3cccc(Cl)c3CN21`, the outcome was “inactive”.

System: not listed separately
Assay: qHTS for compounds that reverse cellular toxicity of Amyloid beta (A-beta) peptide in yeast: LOPAC Validation Assay (AID 720559);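 further: plate controls were DMSO for no effect and equimolar ferric chloride plus clioquinol rescue for full effect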
Conditions: yeast expressing A-beta; series mostly up to 46.1 µM; growth rescue, positive = activation: at the top concentration
Summary of the method: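 Activity is expressed relative to DMSO and an equimolar ferric chloride/clioquinol mix. Compounds were pinned into medium with A-beta-expressing yeast, grown 48 hr at 30 C, then read by absorbance at 600 nm.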

Going from `CNCCC(Oc1ccccc1C)c1ccccc1` (stereo unspecified) to `CNCCC=C1c2ccccc2CCc2ccccc21`, the “growth rescue, positive = activation” value rises from 3.18% to 8.47%.

First: COc1cc(NS(C)(=O)=O)ccc1Nc1c2ccccc2nc2ccccc12
Second: CC(CCc1ccccc1)NCC(O)c1ccc(O)c(C(N)=O)c1 (stereo unspecified)
The “growth rescue, positive = activation” value of the first is lower: -1.31% for the first, -0.179% for the second.

Going from `O=C(O)c1cc2cc(Cc3cccnc3)ccc2o1` to `COC(=O)[C@H]1[C@H]2C[C@H]3c4[nH]c5ccccc5c4CCN3C[C@H]2CC[C@@H]1O`, the “growth rescue, positive = activation” value falls from -1.07% to -6.77%.

Compared with `C[N+]1(CCCCC[N+]2(C)CCCC2)CCCC1`, `CC(=O)O[C@H]1C[C@@H]2CC[C@@H]3[C@H](CC[C@@]4(C)[C@H]3C[C@H]([N+]3(C)CCCCC3)[C@@H]4OC(C)=O)[C@@]2(C)C[C@@H]1[N+]1(C)CCCCC1` is higher in “growth rescue, positive = activation” value: -11.1% for the first, -6.63% for the second.

Going from `N[C@H](CO)C(=O)O` to `CC1(C)CCC(NC(=O)[C@@H](N)CCC(=O)O)CC1`, the “growth rescue, positive = activation” value falls from -1.88% to -5.6%.

Going from `CC(C)C[C@H]1C(=O)N2CCC[C@H]2[C@]2(O)O[C@](NC(=O)[C@@H]3C=C4c5cccc6[nH]c(Br)c(c56)C[C@H]4N(C)C3)(C(C)C)C(=O)N12` to `CC(C)COC(=O)OCN1C(=O)CN(CCN2CC(=O)N(COC(=O)OCC(C)C)C(=O)C2)CC1=O`, the “growth rescue, positive = activation” value falls from -7.28% to -11.9%.

Compared with `CCC(NC(C)C)C(O)c1ccc(O)c(O)c1` (stereo unspecified), `C[C@@H]1C(=O)NC2=Nc3cccc(Cl)c3CN21` is lower in “growth rescue, positive = activation” value: 7.64% for the first, -9.51% for the second.

For `C1CCc2nnnn2CC1`, the “growth rescue, positive = activation” value was -6.8%.

System: not listed separately
Assay: qHTS for Activators of Parkin Expression: LOPAC Validation Assay (NLuc Reporter) (AID 720572;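 further: 0% = DMSO and 100% = positive control compound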)
Conditions: Parkin promoter NanoLuc reporter cells, luminescence, percent of positive control, DMSO as zero; series mostly up to 46.1 µM; activation: at the top concentration
Summary of the method: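 Parkin promoter-driven FLuc/NLuc neuronal reporter cells; 24 h plating, 7-pt dose response, 24 h at 37 C/5% CO2; FLuc then NanoLuc reagent, 10 min each, luminescence; DMSO/positive control normalized.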

First: CNCCC(Oc1ccccc1C)c1ccccc1 (stereo unspecified)
Second: CNCCC=C1c2ccccc2CCc2ccccc21
The “activation” value of the first is lower: -0.932% for the first, 5.92% for the second.

First: COc1cc(NS(C)(=O)=O)ccc1Nc1c2ccccc2nc2ccccc12
Second: CC(CCc1ccccc1)NCC(O)c1ccc(O)c(C(N)=O)c1 (stereo unspecified)
The “activation” value of the first is lower: -6.81% for the first, -5.24% for the second.

Compared with `O=C(O)c1cc2cc(Cc3cccnc3)ccc2o1`, `COC(=O)[C@H]1[C@H]2C[C@H]3c4[nH]c5ccccc5c4CCN3C[C@H]2CC[C@@H]1O` is lower in “activation” value: -0.138% for the first, -1.76% for the second.

Going from `C[N+]1(CCCCC[N+]2(C)CCCC2)CCCC1` to `CC(=O)O[C@H]1C[C@@H]2CC[C@@H]3[C@H](CC[C@@]4(C)[C@H]3C[C@H]([N+]3(C)CCCCC3)[C@@H]4OC(C)=O)[C@@]2(C)C[C@@H]1[N+]1(C)CCCCC1`, the “activation” value falls from 3.1% to 0.425%.

Going from `N[C@H](CO)C(=O)O` to `CC1(C)CCC(NC(=O)[C@@H](N)CCC(=O)O)CC1`, the “activation” value rises from 1.85% to 4.14%.

First: CC(C)C[C@H]1C(=O)N2CCC[C@H]2[C@]2(O)O[C@](NC(=O)[C@@H]3C=C4c5cccc6[nH]c(Br)c(c56)C[C@H]4N(C)C3)(C(C)C)C(=O)N12
Second: CC(C)COC(=O)OCN1C(=O)CN(CCN2CC(=O)N(COC(=O)OCC(C)C)C(=O)C2)CC1=O
The “activation” value of the first is lower: -4.59% for the first, 2.13% for the second.

First: CCC(NC(C)C)C(O)c1ccc(O)c(O)c1 (stereo unspecified)
Second: C[C@@H]1C(=O)NC2=Nc3cccc(Cl)c3CN21
The “activation” value of the first is lower: -0.0665% for the first, 4.03% for the second.

In the case of `C1CCc2nnnn2CC1`, the “activation” value is reported as -0.128%.

System: not listed separately
Assay: qHTS for Activators of Parkin Expression: LOPAC Validation Assay (FLuc Reporter) (AID 720573;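 further: 0% = DMSO and 100% = positive control compounds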)
Conditions: Cell line, PRKN promoter firefly luciferase reporter, vehicle wells = 0, positive control = 100%; series mostly up to 46.1 µM; activation: at the top concentration
Summary of the method: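 A neuronal cell line harbouring FLuc and NLuc reporters behind the Parkin promoter was exposed to compounds for 24 h. Firefly luciferase signal, measured after 10 min with detection reagent, was scaled to DMSO and positive-control wells.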

Compared with `CNCCC(Oc1ccccc1C)c1ccccc1` (stereo unspecified), `CNCCC=C1c2ccccc2CCc2ccccc21` is lower in “activation” value: -10.2% for the first, -12.7% for the second.

First: COc1cc(NS(C)(=O)=O)ccc1Nc1c2ccccc2nc2ccccc12
Second: CC(CCc1ccccc1)NCC(O)c1ccc(O)c(C(N)=O)c1 (stereo unspecified)
The “activation” value of the first is lower: -14.5% for the first, -9.8% for the second.

Compared with `O=C(O)c1cc2cc(Cc3cccnc3)ccc2o1`, `COC(=O)[C@H]1[C@H]2C[C@H]3c4[nH]c5ccccc5c4CCN3C[C@H]2CC[C@@H]1O` is lower in “activation” value: 9.42% for the first, -5.3% for the second.

Going from `C[N+]1(CCCCC[N+]2(C)CCCC2)CCCC1` to `CC(=O)O[C@H]1C[C@@H]2CC[C@@H]3[C@H](CC[C@@]4(C)[C@H]3C[C@H]([N+]3(C)CCCCC3)[C@@H]4OC(C)=O)[C@@]2(C)C[C@@H]1[N+]1(C)CCCCC1`, the “activation” value rises from 6.64% to 8.05%.

First: N[C@H](CO)C(=O)O
Second: CC1(C)CCC(NC(=O)[C@@H](N)CCC(=O)O)CC1
The “activation” value of the first is higher: 8.23% for the first, 1.48% for the second.

First: CC(C)C[C@H]1C(=O)N2CCC[C@H]2[C@]2(O)O[C@](NC(=O)[C@@H]3C=C4c5cccc6[nH]c(Br)c(c56)C[C@H]4N(C)C3)(C(C)C)C(=O)N12
Second: CC(C)COC(=O)OCN1C(=O)CN(CCN2CC(=O)N(COC(=O)OCC(C)C)C(=O)C2)CC1=O
The “activation” value of the first is lower: -9.12% for the first, 0.249% for the second.

First: CCC(NC(C)C)C(O)c1ccc(O)c(O)c1 (stereo unspecified)
Second: C[C@@H]1C(=O)NC2=Nc3cccc(Cl)c3CN21
The “activation” value of the first is lower: -8.27% for the first, 11.5% for the second.

For `C1CCc2nnnn2CC1`, the “activation” value was -6.95%.
